Compound activity from PubChem BioAssay.
FLuc counter: qHTS profiling assay for firefly luciferase inhibitor/activator using purifed enzyme and Km concentrations of substrates (counterscreen for miR-21 project); 360,000 compounds, 6.9% hits; Luciferin 4-monooxygenase (Photinus pyralis), P08659; purified FLuc, Km substrates, luminescence inhibition; AID 588342, 2011; Potency, µM (titrated, usually from 57.5 µM), hits mostly inhibitors; further: nearly all actives have a fitted effect of over 55% in size
Target sequence (P08659 whole entry, looked up): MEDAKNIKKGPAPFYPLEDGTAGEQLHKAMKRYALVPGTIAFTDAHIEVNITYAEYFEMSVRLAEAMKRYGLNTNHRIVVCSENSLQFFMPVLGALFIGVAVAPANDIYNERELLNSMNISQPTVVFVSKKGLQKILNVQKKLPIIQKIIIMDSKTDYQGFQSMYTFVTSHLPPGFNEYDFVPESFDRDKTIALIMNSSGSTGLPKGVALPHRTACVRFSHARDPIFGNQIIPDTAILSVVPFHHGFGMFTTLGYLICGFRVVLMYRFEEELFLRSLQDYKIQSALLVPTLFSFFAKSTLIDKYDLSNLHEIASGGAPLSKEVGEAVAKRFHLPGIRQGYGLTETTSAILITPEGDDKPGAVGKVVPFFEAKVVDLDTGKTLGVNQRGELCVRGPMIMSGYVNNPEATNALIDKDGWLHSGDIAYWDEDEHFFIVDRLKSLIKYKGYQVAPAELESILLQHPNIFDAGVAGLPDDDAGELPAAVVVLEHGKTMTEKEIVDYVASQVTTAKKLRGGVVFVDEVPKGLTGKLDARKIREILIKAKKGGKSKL
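Biochemical qHTS of compounds, final roughly 60 µM downward over six points, against 10 nM purified firefly luciferase using Km concentrations of substrates (10 uM D-luciferin, 10 uM ATP) in Tris acetate pH 7.5 buffer; luminescence output.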
Rab9 prom act: qHTS Assay for Rab9 Promoter Activators; AID 485297, 2010; 320,000 compounds, 2.8% hits; Huh7 Rab9 promoter-luciferase reporter, luminescence, 24 h; Potency, µM (titrated, usually from 9.22 µM), usual class: activators; further: nearly all actives have a fitted effect of over 60% in size
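Luminescence from Amplite-detected luciferase (10 minutes, ambient) reports Rab9 promoter activation. Before that, stable Rab9-luciferase Huh7 cells (1500/well, reduced-serum OP-MEM I plus 10% FBS) were exposed to compound for 24 hours at 37C.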
ELG1 genotoxic: qHTS screen for small molecules that induce genotoxicity in human embryonic kidney (HEK293T) cells expressing luciferase-tagged ELG1; HEK293T ELG1-luciferase reporter, luminescence, 16 h; Potency, µM (doses to about 46 µM), most hits filed as activators; 330,000 compounds, 1.3% hits; further: nearly all actives have a fitted effect of over 60% in size
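HEK293T cells expressing luciferase-tagged ELG1 were exposed to compound or DMSO vehicle for 16 hr at 37 °C and 5% CO2. Luciferase activity was then measured with ONE-Glo after 30 min at room temperature.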
NPC1 promoter act: qHTS Assay for NPC1 Promoter Activators. 320,000 compounds, 2.4% hits. Huh7 NPC1 promoter luciferase reporter, 24 h. Potency, µM (top dose mostly 9.22 µM), most hits filed as activators; further: nearly all actives have a fitted effect of over 60% in size
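Cells: Huh7 expressing luciferase under the NPC1 promoter, 1500/well. Seeded 2 h, compound added, incubated 24 h at 37 °C. Luciferase reagent, 10 min ambient, then luminescence.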
SMN2 splice enh: qHTS Assay for Enhancers of SMN2 Splice Variant Expression; 210,000 compounds, 2.8% hits; HEK293 SMN2-luciferase splicing reporter, luminescence, 30-36 h; Potency, µM (titrated, usually from 46.1 µM), hits mostly activators; further: nearly all actives have a fitted effect of over 55% in size
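qHTS luciferase splicing reporter: luminescence rises when SMN2 exon 7 is included in transfected HEK293 cells. Compound exposure lasted 30-36 h at 37C, with 4.5 mM final sodium butyrate as control, followed by a ONE-Glo read.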
p53 reactivation: qHTS assay for re-activators of p53 using a Luc reporter; Potency, µM (highest dose often 92.2 µM), hits mostly activators; H1299 p53-A138V BP100-luciferase reporter, luminescence, 24 h; 320,000 compounds, 0.063% hits; further: nearly all actives have a fitted effect of over 45% in size
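p53-null H1299 cells stably carrying temperature-sensitive p53-A138V and a BP100-luciferase reporter were pinned with compounds (4-point, 1:5 series) and held 24 hrs at 37 deg C. Luminescence was read 10 min after detection reagent.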
Numbers stand for hits; n = inactive; u = inconclusive; x = no result shown; [ ] = remark or other dose. Compounds with a hit are over-represented: about 7.3% of the library has one in this group of screens. The call rests on the fitted dose curve; in most records, active means well fitted curve in the direction sought with a large enough effect; inconclusive means small, poorly fitted or top-dose-only effect, or another doubt; inactive means no such curve, though single readings can be large; an effect the other way counts as inactive or inconclusive.

SMILES	FLuc counter	Rab9 prom act	ELG1 genotoxic	NPC1 promoter act	SMN2 splice enh	p53 reactivation
Cc1cccc(NC(=S)N2CCCCC2c2cccnc2)c1C (stereo unspecified)	n	n	n	n	x	n
Cc1cc(NS(=O)(=O)c2ccc(NC(=O)/C=C/c3ccccc3)cc2)no1	u	n	n	n	x	n
CC(C)(C)C(=O)Oc1ccc2cc(-c3ccc4ccccc4n3)c(=O)oc2c1	n	u	u	u	14µM	u
O=C(CCCN1C(=O)/C(=C/c2ccccc2Cl)SC1=S)N1CCCC1	u	n	n	n	x	x
CCOc1ccc2[nH]c(C(=O)N/N=C/c3ccccc3OC)cc2c1	15µM	n	n	n	x	n
O=c1cc(-c2ccccc2O)oc2cc(O)ccc12	x	x	x	x	25µM	x
Cc1cccc(N=Nc2c(O)[nH]c3ccc(Br)cc23)c1	15µM	n	u	u	x	n
COc1ccc(Cn2c(CNS(=O)(=O)c3ccc4c(c3)CCCC4)nc3cccnc32)cc1	n	x	x	x	x	x
COc1ccccc1CCNC(=O)c1ccc(Br)s1	13.5µM	n	n	n	x	n
COc1ccc(-n2nc(C(=O)NCC(=O)N3CCC(C(N)=O)CC3)c3ccccc3c2=O)cc1	11µM	n	u	n	x	n
O=C(/C=C/c1ccc(O)c(O)c1)NC(=O)c1ccccc1O	9.5µM	n	u	u	32µM	x
Nc1c(C(=O)c2ccc(Br)s2)oc2ccccc12	7.57µM	u	u	u	u	u
CCOc1ccc2nc(N3CCCC(C(=O)Nc4cc(Cl)c(OC)cc4OC)C3)sc2c1 (stereo unspecified)	2.69µM	x	x	x	u	x
COc1ccc2nc(C)cc(SCC(=O)N/N=C/c3ccc(O)cc3O)c2c1	n	n	n	n	n[1.84 µM]	n
COc1ccc(C(=O)Nc2ccc(OCC(=O)N3CCOCC3)cc2)c(OC)c1OC	13.5µM	n	n	n	x	n
CC(C)OCCCNC(=O)C(=O)Nc1ccc2nc3n(c(=O)c2c1)CCCCC3	n	x	x	x	n	x
O=[N+]([O-])c1ccc(C2=NCCO2)cc1	n	n	n	n	x	n
COCCNc1oc(-c2ccccc2Cl)nc1C#N	19µM	n	n	n	n	n
C/C(=N/NS(=O)(=O)c1ccc(Cl)cc1)c1cccc(NC(=O)c2ccncc2)c1	n	n	n	n	x	n
O=C(Nc1ccc(NC(=O)c2cccnc2)cc1)c1ccccc1	n	n	n	n	x	n
O=C(NCc1ccccc1)C1Cc2ccccc2CN1C(=O)c1ccco1 (stereo unspecified)	n	n	n	n	n	n
CCc1ccc(-c2cc(-c3n[nH]c(=S)n3CC)c3ccccc3n2)cc1	1.2µM	n	n	n	u	n
O=C(O)CC1COc2ccccc2N1C(=O)c1ccccc1Cl (stereo unspecified)	n	n	n	n	n	n
Cc1cccc(C(=O)NCC(=O)OCc2cc(=O)n3nc(CC(C)C)sc3n2)c1	n	x	x	x	x	x
Cc1sc(NC(=O)c2ccccc2)c(C#N)c1-c1ccccc1	2.39µM	1.58µM	u	2.82µM	8.91µM	u
SMILES	FLuc counter	Rab9 prom act	ELG1 genotoxic	NPC1 promoter act	SMN2 splice enh	p53 reactivation
CCOC(=O)c1cc([N+](=O)[O-])c([N+](=O)[O-])cc1NC(C)=O	n	n	n	n	n	n
Cc1ccc(NC(=O)N2CCC(CN3CCCCCC3)CC2)c(Cl)c1	n	x	x	x	x	x
Cc1nnc(SCC(C)C)[nH]c1=O	n	n	n	n	n	n
CSc1ccc(CNc2ccc(Cl)cc2)cc1	15µM	u	n	n	n	u
NCCC(=O)N[C@H](Cc1cnc[nH]1)C(=O)O	x	x	x	x	n	x
O=C(NC(Cc1ccccc1)c1nc2ccccc2[nH]1)c1cccc([N+](=O)[O-])c1 (stereo unspecified)	n	n	n	n	x	n
CN(C)c1ccc(NC(=O)Nc2cccc3ccccc23)cc1	2.7µM	u	n	n	n	n
COc1ccc2nc(NC(=O)C3CCN(C(=O)c4ccco4)CC3)sc2c1	u	u	n	u	x	n
